# High-throughput results: PubChem, National Center for Advancing Translational Sciences (NCATS)
# Sampled rows, rich in hits. Any-hit rate of the full collection: about 19%.
# IL-1B inflam inh: inhibitors of inflammasome signaling (IL-1 beta secretion); AID 743279; THP-1 LPS/ATP IL-1B secretion, AlphaLISA, 16 h; hits give low values; 360,000 tested, 4.7% active; activity change, % at 57.5 µM; in the data active means activity change below about -50%; inconclusive means mostly about -30% to -49%
#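 Secreted IL-1B measured by AlphaLISA bead assay after 16 h compound exposure of THP-1 cells; compounds (final up to 57.5 uM) added 1 h before LPS (250 ng/mL) and ATP (1.25 mM) stimulation; lower signal means less secretion.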
# HT1080NT lethal: kills 2HG-producing HT-1080-NT fibrosarcoma cells; HT-1080-NT fibrosarcoma viability, CellTiter-Glo ATP luminescence, 48 h; AID 686970; Potency, µM (series often up to 46.1 µM), inactives show at the top dose activity, negative = less viability, most hits filed as cytotoxic; 360,000 tested, 1.6% active;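 further: NT is the 2HG producing partner of a matched IDH1 knockdown line; potency means the concentration at half of the fitted maximal effect; 0% = DMSO-treated cells and -100% = media-only wells without cells; nearly all actives have a fitted effect of over 55% in size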
#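 A 48-hour cytotoxicity screen used HT-1080-NT cells plated 2 hours before compound delivery. ATP-based CellTiter-Glo luminescence measured viability, normalized to DMSO and no-cell controls.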
# DT40 TDP1 CPT: growth inhibition of DT40 Tdp1-/-;hTDP1 cells with camptothecin (screen for TDP1 inhibitors) | chicken DT40 Tdp1-/-;hTDP1 cells + 20 nM CPT, ATP luminescence, 48 h | Potency, µM (series often up to 46.2 µM), for inactives: top-dose activity change, negative = growth inhibition, actives largely listed as inhibitors | 420,000 tested, 12% active | AID 686979; further: potency means the concentration at half of the fitted maximal effect; nearly all actives have a fitted effect of over 55% in size
#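 Chicken DT40 Tdp1-/- cells complemented with human TDP1, 400 cells/well, exposed to compounds plus 20 nM camptothecin for at least 48 h at 37 C; viability read as ATP content by CellTiter-Glo luminescence.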
# HT1080 IDH1KD tx: toxicity to HT-1080 IDH1 knockdown cells (counter line); 360,000 tested, 2% active; AID 686971; HT-1080 IDH1 knockdown viability, ATP luminescence, 48 h; Potency, µM (series often up to 46.1 µM), inactives show top-dose activity, negative = toxicity, usual class: cytotoxic;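 further: potency means the concentration at half of the fitted maximal effect; 0% = DMSO wells and -100% = cell-free medium wells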
#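 Viability of IDH1-knockdown HT-1080 fibrosarcoma cells was assessed by CellTiter-Glo after 48 h at 37 °C with titrated compound; concentration-effect curves were classified by fit quality and response size.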
# DT40 TDP1 no CPT: qHTS for Inhibitors of human tyrosyl-DNA phosphodiesterase 1 (TDP1): qHTS in cells in absence of CPT; AID 686978, 2013; 420,000 tested, 15% active; Potency, µM (highest dose often 46.2 µM), for inactives: at the top dose activity change, negative = growth inhibition, usual class: inhibitors; DT40 Tdp1-/- hTDP1 cells, no CPT, ATP luminescence, 48 h; further: potency means the concentration at half of the fitted maximal effect; nearly all actives have a fitted effect of over 55% in size
#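 Chicken DT40 Tdp1-/- cells stably complemented with human TDP1 were seeded at 400 cells/well with DMSO in place of 20 nM camptothecin. After compound pinning, cells grew at least 48 hr at 37 °C; viability read by CellTiter-Glo luminescence.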
# Starred values were filed as active, the others as inactive; u = inconclusive; x = not tested or not shown; [ ] = remark or other dose. Unless noted, the call rests on the fitted dose curve; in most records, active means well fitted curve in the direction sought with a large enough effect; inconclusive means small, poorly fitted or top-dose-only effect, or another doubt; inactive means no such curve, though single readings can be large; an effect the other way counts as inactive or inconclusive. Unless noted, on the % scale 0 is the no-effect control and ±100 the full control effect.
SMILES,IL-1B inflam inh,HT1080NT lethal,DT40 TDP1 CPT,HT1080 IDH1KD tx,DT40 TDP1 no CPT
Cn1c(Oc2ccncc2)nc2cc(-c3ccsc3)sc2c1=O,-3.2,15.3%,-21.1%,17.5%,-5.7%
CCC(=O)N1N=C(c2ccc(NS(=O)(=O)c3ccccc3)cc2)CC1c1ccco1 (configuration not stated),-6.2,-22.3%,u,0.0%,23.1µM*
COc1ccc(CNC(=O)c2nc(S(=O)(=O)Cc3ccccc3)ncc2Cl)cc1,-98.5*,u,1.3µM*,u,1.3µM*
COc1cc2cnc(-c3ccccc3)cc2cc1OC,-20.3,-12.8%,18.4µM*,-9.9%,u
Cc1ccccc1C(=O)Nc1ccc(Cl)cn1,-1.5,2.8%,16.4µM*,1.9%,20.6µM*
COc1ccc(NC(=O)CSc2nnc(CNC(=O)COc3ccc(Cl)cc3)o2)cc1,17.4,5.2%,-19.2%,5.7%,-5.0%
O=[N+]([O-])c1ccc(-c2ccc(/C=N/c3c(-c4ccco4)nc4ccccn34)o2)cc1,12.7,u,20.6µM*,u,7.31µM*
O=C(C=Cc1ccccc1)Nc1ccccc1,-68.6*,-11.3%,-28.6%,-7.1%,-25.3%
CC(C)c1ccc(/C=C/c2[nH]c(=O)[nH]c(=O)c2[N+](=O)[O-])cc1,-82.0*,-1.8%,-25.3%,u,u
COc1cc(/C=C2\C(=O)N(CCC#N)N=C2C)ccc1OCC(=O)Nc1ccccc1,-60.8*,-2.6%,u,-11.2%,u
CSCCOC(=O)C1=C(C)NC(=O)CC1c1ccccc1Cl (configuration not stated),0.0,-3.7%,u,-1.6%,u
COc1ccc(-c2ccc(OC)c([C@H]3[C@H]4C=CC[C@@H](C)[C@@H]4C(=O)N3Cc3ccccc3)c2)cc1OC,-16.8,12.8%,u,6.0%,16.4µM*
COc1ccc(CNC(=O)c2nc(SCc3ccc(C)cc3)ncc2Cl)cc1,x,x,-10.4%,x,u
COc1ccc(NC(=O)COc2ccccc2)cc1NC(=O)c1ccco1,-11.2,-15.8%,u,-7.8%,u
CN(C(=O)c1ccco1)c1nc(-c2ccc(Cl)cc2)cs1,u,13.0%,u,17.7%,u
CCn1c2c(c(=N)c3ccccc31)CCC2,-2.1,u,5.0%,u,-25.0%
FC(F)Oc1ccccc1/C=N/n1cnc2ccccc21,14.5,-4.8%,u,-1.7%,18.4µM*
CNCC[C@@H](Oc1ccccc1C)c1ccccc1,u,u,u,u,23.7µM*
C=C/C(C)=C/CC1C(=C)CCC2C(C)(C(=O)O)CCCC12C (configuration not stated),9.4,-4.0%,5.5%,4.3%,3.6%
Cc1cccn2c(=O)c(/C=C(\C#N)c3nc4ccccc4n3C)c(Oc3ccc(Cl)cc3)nc12,x,x,u,x,8.2µM*
CC12CC(NC(=O)N1c1cccc(C(=O)NCc3ccc4c(c3)OCO4)c1)c1cc(Cl)ccc1O2 (configuration not stated),u,u,18.4µM*,u,18.4µM*
COc1ccc(C)cc1-n1c(SCC(=O)N2CCOCC2)nc2ccccc2c1=O,0.2,-0.2%,-13.0%,-1.2%,-16.9%
O=C(CC1C(=O)NCCN1Cc1c(F)cccc1Cl)NC1CCCC1 (configuration not stated),-2.2,0.6%,-1.8%,-1.3%,4.1%
O=C(CS(=O)(=O)c1nc(-c2ccc(Cl)cc2)cn1-c1ccccc1)Nc1cccc(Cl)c1,x,x,23.1µM*,x,u
COc1cc(C2Nc3ccccc3NC3=C2C(=O)CC(C)(C)C3)cc(OC)c1OC(C)=O (configuration not stated),-1.7,-9.3%,25.7%,0.9%,5.2%
CC(C)(C)C(=O)Nc1ccc(N=Nc2ccccc2)cc1,u,0.3%,-10.5%,-1.8%,-12.6%
COc1ccc(Nc2nc3cc(Cl)c(Cl)cc3n3cnnc23)cc1Cl,x,x,u,x,13µM*
CCOC(=O)N1CCN(c2c(N3CCN(c4ccc(F)cc4)CC3)c(=O)c2=O)CC1,-0.8,-22.9%,-10.6%,2.5%,u
